{"source": "PubChem BioAssay AID623911", "about": "(Vanderbilt High Throughput Screening Facility, 2012)", "note": "Out of some 2,100 compounds screened, about 770 (37%) were called active. Some of the results follow. Unmarked numbers belong to inactive results.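 How the source made its calls: active means by-eye trace score of 1 for enhancers or -1 for inhibitors, so actives lie on both sides (some results past the limit were not filed as active); inactive means score 0, or 3 fluorescent, or 4 baseline rise.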"}
{"target": "G protein-activated inward rectifier potassium channel 2 (Homo sapiens) + G protein-activated inward rectifier potassium channel 1 (Homo sapiens) (UniProt P48051+P48549)", "sequence (P48051 whole entry, looked up)": "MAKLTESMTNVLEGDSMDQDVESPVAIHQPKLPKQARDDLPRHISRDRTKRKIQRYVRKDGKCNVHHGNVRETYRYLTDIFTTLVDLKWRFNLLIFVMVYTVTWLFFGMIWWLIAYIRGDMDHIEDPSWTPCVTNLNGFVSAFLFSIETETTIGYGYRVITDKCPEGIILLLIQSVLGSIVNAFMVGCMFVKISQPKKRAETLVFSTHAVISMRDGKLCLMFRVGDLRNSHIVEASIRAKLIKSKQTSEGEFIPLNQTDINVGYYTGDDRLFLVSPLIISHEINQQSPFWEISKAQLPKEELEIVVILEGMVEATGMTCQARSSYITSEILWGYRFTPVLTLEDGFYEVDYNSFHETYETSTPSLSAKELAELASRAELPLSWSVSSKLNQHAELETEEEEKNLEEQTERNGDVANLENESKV", "sequence (P48549 whole entry, looked up)": "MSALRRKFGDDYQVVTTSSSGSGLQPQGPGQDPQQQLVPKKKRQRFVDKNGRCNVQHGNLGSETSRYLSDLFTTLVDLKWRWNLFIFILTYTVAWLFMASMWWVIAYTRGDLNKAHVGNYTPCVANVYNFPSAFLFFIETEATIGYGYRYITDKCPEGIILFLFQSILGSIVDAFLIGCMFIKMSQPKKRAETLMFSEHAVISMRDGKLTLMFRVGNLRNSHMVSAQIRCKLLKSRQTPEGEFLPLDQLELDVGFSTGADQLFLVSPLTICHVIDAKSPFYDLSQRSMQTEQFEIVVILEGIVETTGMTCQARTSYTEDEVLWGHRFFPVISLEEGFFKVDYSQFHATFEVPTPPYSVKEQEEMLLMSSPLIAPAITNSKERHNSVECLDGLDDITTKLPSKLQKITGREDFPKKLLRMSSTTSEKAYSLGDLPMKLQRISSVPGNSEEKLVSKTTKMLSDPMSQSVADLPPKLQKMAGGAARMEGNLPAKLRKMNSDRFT", "assay": "GIRK1/2 thallium flux modulators, retest, confirmation, cell-based, HEK293 rmGlu8/hGIRK1/2, FluoZin-2 (AID 623911)", "conditions": "HEK293 rmGlu8/hGIRK1/2, thallium flux FluoZin-2; actives lie on both sides; glutamate co-added at its EC20 level"}
{"smiles": "CC1CCN(c2ccccc2NC(=S)NC(=O)c2cccs2)CC1", "manual score": 0}
{"smiles": "O=C(/C=C/c1ccccc1)NC(NC(=S)Nc1cc(Cl)ccc1Cl)C(Cl)(Cl)Cl", "note": "(stereo not given)", "manual score": "1 (active)"}
{"smiles": "O=C(NC(=S)Nc1ccc(Cl)cn1)c1cccs1", "manual score": 0.5}
{"smiles": "Cc1cccc(NC(=O)CN(c2ccc(C(C)C)cc2)S(=O)(=O)c2c(C)nn(C)c2C)n1", "manual score": -0.5}
{"smiles": "O=C(NC(Nc1nc2ccc([N+](=O)[O-])cc2s1)(C(F)(F)F)C(F)(F)F)c1ccccc1Cl", "manual score": 0}
{"smiles": "CC(C)CCn1c(S(=O)(=O)O)nc2ccccc21", "manual score": 0}
{"smiles": "CNC(=S)N=Nc1c(O)[nH]c2ccc(C(C)C)cc12", "manual score": 0}
{"smiles": "CC(C)(C)C1CCC2(CC1)Nc1cccc3cccc(c13)N2", "manual score": 0}
{"smiles": "O=C1c2ccsc2SCCN1Cc1c(Cl)cccc1Cl", "manual score": "-1 (active)"}
{"smiles": "CCn1c(O)c(N=NC2=NC(=O)CS2)c2cc(C)ccc21", "manual score": 0}
{"smiles": "CN(C)S(=O)(=O)c1cc(NC(=O)COC(=O)c2ccc3c(c2)OCO3)ccc1Cl", "manual score": 0.5}
{"smiles": "Cc1cccc(N2CCN(C(=O)c3ccc(Cl)c(S(=O)(=O)N4CCc5ccccc5C4)c3)CC2)c1C", "manual score": 0}
{"smiles": "CCOc1ccc(-c2cc(C)n3nc(C(N)=O)cc3n2)cc1", "manual score": 0}
{"smiles": "COC(=O)c1ccccc1NC(=S)NC(NC(=O)c1ccccc1[N+](=O)[O-])C(Cl)(Cl)Cl", "note": "(stereo not given)", "manual score": 0}
{"smiles": "O=C(CSc1nnc(-c2c[nH]c3ccccc23)n1-c1ccc(F)cc1)NCc1ccco1", "manual score": -0.5}
{"smiles": "S=C(Nc1cccc(Cl)c1)Nc1cccc2cnccc12", "manual score": "1 (active)"}
{"smiles": "CCOC(=O)c1ccccc1Nc1cn(C(C)=O)c2ccccc12", "manual score": -0.5}
{"smiles": "COC(=O)c1ccc(CSc2nnc(Nc3ccccc3OC)s2)o1", "manual score": 0}
{"smiles": "COc1ccc(-c2nnc3sc(C4CCCCC4)nn23)cc1OC", "manual score": 0}
{"smiles": "CCN(CC)C(=O)CSc1ncnc2sc(-c3ccccc3)cc12", "manual score": 0}
{"smiles": "CC(NC(=O)C1CC=CCC1C(=O)O)C1CC2CCC1C2", "note": "(stereo not given)", "manual score": 0}
{"smiles": "CCCCC(=O)N1CCCC(c2nc3c(nnn3Cc3cc(C)ccc3C)c(=O)[nH]2)C1", "note": "(stereo not given)", "manual score": 0}
{"smiles": "OC(CNCC1CCCO1)Cn1c2ccc(Br)cc2c2cc(Br)ccc21", "note": "(stereo not given)", "manual score": 0}
{"smiles": "O=C(Nc1ccc2oc(-c3ccncc3)nc2c1)c1c(F)c(F)c(F)c(F)c1F", "manual score": 0}
{"smiles": "Cc1c(C(=O)NCc2cccnc2)oc2ccc(S(=O)(=O)N3CCC4(CC3)OCCO4)cc12", "manual score": 0}
{"smiles": "CS(=O)(=O)N(CC(=O)NCc1ccco1)c1ccc(Cl)c(C(F)(F)F)c1", "manual score": 0}
{"smiles": "CCCCOC(=O)c1ccc(NC(=S)NC(=O)c2c(Cl)cnn2CC)cc1", "manual score": "1 (active)"}
{"smiles": "Cc1cc(C)n(-c2ccc(C(=O)OCC(=O)Nc3ccc(Cl)c(S(=O)(=O)N(C)C)c3)cc2)n1", "manual score": "1 (active)"}
{"smiles": "O=C(CCn1c(=O)oc2ccccc21)N1CCN(c2ccccc2Cl)CC1", "manual score": "-1 (active)"}
{"smiles": "CCCCCCn1cnc2c(c1=O)c1nc3ccccc3nc1n2/N=C/c1ccco1", "manual score": 0}
{"smiles": "CSCSC1=C(C#N)C(c2ccccc2Cl)C(C(C)=O)=C(C)N1", "note": "(stereo not given)", "manual score": "-1 (active)"}
{"smiles": "COc1ccc(S(=O)(=O)N(CCc2ccccc2)CC(=O)O)cc1", "manual score": 0}
{"smiles": "CC(C)C(=O)OCC(=O)Nc1ccc(N=Nc2ccccc2)cc1", "manual score": 0}
{"smiles": "CC(/C=N/n1c(-c2ccc(Cl)cc2)n[nH]c1=S)=C\\c1ccco1", "manual score": 0}
{"smiles": "Cc1ccc(NC(=S)N=Nc2c(O)n(C)c3ccc(S(=O)(=O)N4CCOCC4)cc23)cc1", "manual score": 0}
{"smiles": "N#CCCn1nc(-c2ccc(Cl)cc2)cc1Nc1ccccc1NC(=O)C(F)(F)F", "manual score": "1 (active)"}
{"smiles": "O=C(CN1C(=O)/C(=C/c2ccccc2F)Oc2ccccc21)N1CCN(c2ccccn2)CC1", "manual score": 0}
{"smiles": "CN1CCN(C(=S)NC(=O)/C=C/c2cccc3ccccc23)CC1", "manual score": 0}
{"smiles": "COc1ccc(C)cc1NC(=O)NCCC1=CCCCC1", "manual score": "1 (active)"}
{"smiles": "CCCn1c(=O)c2ccccc2n2c(SCCOc3ccccc3F)nnc12", "manual score": "-1 (active)"}
{"smiles": "C=CCn1c(=O)c2c(C)c(C)sc2n2c(Nc3ccc(OC)cc3)nnc12", "manual score": -0.5}
{"smiles": "O=C(CCc1nc(-c2ccccc2F)no1)NCCN1CCN(Cc2ccccc2)CC1", "manual score": 0}
{"smiles": "COc1cccc(NC(=O)CSc2nc(N)cc(N)n2)c1", "manual score": 0}
{"smiles": "CCNC(=S)N/N=C/c1c(Cl)cccc1Cl", "manual score": 0.5}
{"smiles": "Cc1cccc(N2C(=O)CS/C2=N\\NC(=O)c2ccc(Cl)cc2)c1C", "manual score": "1 (active)"}
{"smiles": "CN1CCN(S(=O)(=O)c2cccc(S(=O)(=O)c3cccc(S(=O)(=O)N4CCN(C)CC4)c3)c2)CC1", "manual score": 0}
{"smiles": "COc1cccc(NC(=O)NC2(C(F)(F)F)Oc3ccccc3O2)c1", "manual score": 0}
{"smiles": "CSc1cccc(NC(=O)CN(c2ccccc2)S(=O)(=O)N(C)C)c1", "manual score": "1 (active)"}
{"smiles": "Cc1ccc(C(C(=O)NC2CCCC2)N2CCCC(C)C2)cc1", "note": "(stereo not given)", "manual score": "-1 (active)"}
{"smiles": "N#C/C(=C/c1ccc(N2CCOCC2)o1)c1nc2ccccc2[nH]1", "manual score": 3}
{"smiles": "O=C(Nc1nc(=O)c2ccccc2s1)c1ccc(Cl)cc1", "manual score": "1 (active)"}
{"smiles": "CCc1cc(C(=O)NNC(=S)Nc2cccc(C)c2)cs1", "manual score": "1 (active)"}
{"smiles": "CCN(CC)C(=O)CSc1nnc(NC(=O)CCc2ccccc2)s1", "manual score": 0}
{"smiles": "CC(C)CCn1c(SCC#N)nc2c(sc3ccccc32)c1=O", "manual score": 0}
{"smiles": "Cc1ccc(NC(=O)COc2cccnc2[N+](=O)[O-])cc1S(=O)(=O)N1CCCCC1", "manual score": "1 (active)"}
{"smiles": "COc1ccc2nc(/N=C/c3c(C)[nH]n(-c4ccc(C)cc4C)c3=O)sc2c1", "manual score": "1 (active)"}
{"smiles": "Clc1ccc2[nH]c3c(NCC4CCCO4)ncnc3c2c1", "note": "(stereo not given)", "manual score": 0}
{"smiles": "O=C1c2ccccc2C(=O)N1Nc1ccccc1", "manual score": 0}
{"smiles": "Cc1sc2nc(C3CC3)nc(SCC(=O)N3CC(=O)Nc4ccccc43)c2c1C", "manual score": 0}
{"smiles": "CC12CCC(C(=O)N(CSC(=S)N/N=C\\c3ccccc3O)C1=O)C2(C)C", "note": "(stereo not given)", "manual score": "1 (active)"}
{"smiles": "CC1CCN(CC(O)COC2CCC(C(C)(C)C)CC2)CC1", "note": "(stereo not given)", "manual score": "-1 (active)"}
{"smiles": "CCOC(=O)C1=NN(C(=O)c2ccc(C)cc2)C(O)(c2ccc(Cl)cc2)C1", "note": "(stereo not given)", "manual score": "1 (active)"}
{"smiles": "O=C(C1CCCN1S(=O)(=O)c1cccc2cccnc12)N1CCn2c1nc1ccccc12", "note": "(stereo not given)", "manual score": 0}
{"smiles": "O=C(NC(=S)N1CCc2ccccc21)c1ccccc1", "manual score": "1 (active)"}
{"smiles": "O=C(C1CCN(c2ncnc3c2sc2cccc(F)c23)CC1)N1CCOCC1", "manual score": 0}
{"smiles": "CC1CCN(c2ncccc2C(=O)O)CC1", "manual score": 0}
{"smiles": "O=C(NCCN1CCN(C(=O)Nc2ccccc2)CC1)Nc1ccccc1", "manual score": 0}
{"smiles": "O=C(NC(=S)N1CCN(Cc2ccccc2)CC1)c1ccccc1", "manual score": "1 (active)"}
{"smiles": "CCC1CCCCN1C(=S)NC(=O)c1ccc([N+](=O)[O-])cc1", "note": "(stereo not given)", "manual score": "1 (active)"}
{"smiles": "N#CCN1C(=S)N=C(Nc2cccc(Cl)c2)C12CCCCC2", "manual score": 0.5}
{"smiles": "COc1ccc(/C=C/c2nc3sc4c(c3c(=O)o2)CCC4)cc1", "manual score": 3}
{"smiles": "Cc1cccc(C)c1NC(=O)C(NC(=O)c1ccccn1)c1ccc([N+](=O)[O-])cc1", "note": "(stereo not given)", "manual score": 0}
{"smiles": "CCOC(=O)C1(C(C)(C)CC)CC(CSc2nc3ccccc3[nH]2)OC1=O", "note": "(stereo not given)", "manual score": "-1 (active)"}
{"smiles": "Brc1ccccc1C1=Nn2c(nnc2-c2ccccc2)SC1", "manual score": "-1 (active)"}
{"smiles": "CCN1CCN(CCCOc2ccc(-c3ccccc3)cc2)CC1", "manual score": "-1 (active)"}
{"smiles": "CCOc1ccc2nc(/N=C/c3c(C)[nH]n(-c4ccc(C)cc4)c3=O)sc2c1", "manual score": "1 (active)"}
{"smiles": "CC(C)CNC(=S)NC(=O)c1ccc(F)cc1", "manual score": "1 (active)"}
{"smiles": "CCCOC(=S)NC(=O)c1sc2ccccc2c1Cl", "manual score": "1 (active)"}
{"smiles": "Cn1nc(C(F)(F)F)c2cc(NC(=O)OCc3ccc(F)cc3)sc21", "manual score": 0}
{"smiles": "O=C(NC(=S)NC1CCCCCC1)c1cncc(Br)c1", "manual score": 0}
{"smiles": "CCOC(=O)C1=NN(C(=O)c2ccccc2)C(O)(c2ccc(C)cc2)C1", "note": "(stereo not given)", "manual score": "1 (active)"}
{"smiles": "COc1cc(OC)c2nc(C)c3c(c2c1)N(c1ccc(O)cc1)CC3", "manual score": "-1 (active)"}
{"smiles": "Cc1ccc(C(=O)N/N=C(/CC(=O)c2cccs2)C(F)(F)F)cc1", "manual score": "1 (active)"}
{"smiles": "Cn1cccc1/C=N/n1c(-c2ccc(C(C)(C)C)cc2)n[nH]c1=S", "manual score": 0}
{"smiles": "N#C/C(=C\\c1ccc(N2CCOCC2)o1)c1nc2ccccc2[nH]1", "manual score": 3}
{"smiles": "O=C(Nc1ccc(O)c(-c2nc3ccccc3s2)c1)C1=COCCO1", "manual score": 0}
{"smiles": "CN(Cc1ccccc1)C(=S)NC(=O)C1CCCCC1", "manual score": 0}
{"smiles": "CCCCc1ccc(NC(=S)Nc2cccnc2)cc1", "manual score": "1 (active)"}
{"smiles": "CC(C)=CCC(C)(C)CNC(=O)NC1CCCCC1", "manual score": "1 (active)"}
{"smiles": "CCc1cc(-c2n[nH]c(C)c2-c2nc3ccccc3n2C)c(O)c(CN2CCN(C)CC2)c1O", "manual score": "-1 (active)"}
{"smiles": "O=C(C[n+]1cc(-c2ccccc2)n2c1CCC2)OCc1ccccc1", "manual score": 0}
{"smiles": "CCN(CC)CCCN1C(=O)c2oc3ccccc3c(=O)c2C1c1cccs1", "note": "(stereo not given)", "manual score": "1 (active)"}
{"smiles": "CC1CCCCN1CC(=O)Nc1ccc(Oc2ccccc2)cc1", "note": "(stereo not given)", "manual score": 0}
{"smiles": "CCOC(=O)c1nn(-c2ccc(F)cc2)c(C)c1C(C)=O", "manual score": 0}
{"smiles": "COc1cc(NC(=O)CS(=O)(=O)c2ccc(C)cc2)cc(OC)c1OC", "manual score": 0}
{"smiles": "COc1cc(NC(=O)CCn2c(=O)[nH]c3ccsc3c2=O)cc(OC)c1", "manual score": 0}
{"smiles": "Cc1ccccc1-c1nc(CS(=O)(=O)CC(=O)NCCCN2CCCC2)c(C)o1", "manual score": "-1 (active)"}
{"smiles": "Cc1cc(C)nc(N2CCCC(C(=O)NCCc3ccc(F)cc3)C2)n1", "note": "(stereo not given)", "manual score": 0}
{"smiles": "CCOC(=O)Cc1csc(NC(=S)NC(=O)C(C)(C)C)n1", "manual score": "1 (active)"}
{"smiles": "CCOc1ccc(-c2nc(-c3ccc(OC)c(OC)c3)no2)cc1OCC", "manual score": 0}
{"smiles": "CCOC(=O)c1cccc(NC(=O)CSc2nnc(C3CCCCC3)n2C)c1", "manual score": 0}
{"smiles": "O=c1c2ccccc2c(C=NCc2ccccn2)c(O)n1-c1ccccc1", "manual score": 0}
{"smiles": "O=C(CSc1nc(CCC2CCCC2)nc2ccccc12)NCc1ccc2c(c1)OCO2", "manual score": "1 (active)"}
{"smiles": "Cc1ccc(C)n1-c1ccc(C(=O)NN)cc1", "manual score": 0}
{"smiles": "CC(C)COc1ccc(Cc2cnc(N)nc2N)cc1", "manual score": 0}
